Assay outcomes deposited in PubChem by National Center for Advancing Translational Sciences (NCATS).
Hits are enriched below; roughly 0.39% of the tested compounds scored in any of these assays.
ERG-DNA inh – blocks human ERG Ets domain binding to DNA; P11308; fluorescence polarization, His-ERG Ets domain / labelled DNA; Potency, µM (titrated, usually from 76.9 µM), inactives show top-dose FP activity, negative = inhibition, most hits filed as inhibitors; hit rate 0.028% among 370,000; active = well fitted inhibition curve with a large enough effect in the polarisation, with a control signal flat; inconclusive = small, poorly fitted or top-dose-only effect, or effect the other way, or a change in a side signal; inactive = no such curve, though single readings can be large or run the other way; the % refers to the polarisation;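 note: polarization taken with two DNA probes labelled with fluorescein and Texas red; potency is the fitted concentration of half-maximal effect; % of control where 0% means no effect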
Target sequence (P11308 whole entry, looked up, the tested form may be a part): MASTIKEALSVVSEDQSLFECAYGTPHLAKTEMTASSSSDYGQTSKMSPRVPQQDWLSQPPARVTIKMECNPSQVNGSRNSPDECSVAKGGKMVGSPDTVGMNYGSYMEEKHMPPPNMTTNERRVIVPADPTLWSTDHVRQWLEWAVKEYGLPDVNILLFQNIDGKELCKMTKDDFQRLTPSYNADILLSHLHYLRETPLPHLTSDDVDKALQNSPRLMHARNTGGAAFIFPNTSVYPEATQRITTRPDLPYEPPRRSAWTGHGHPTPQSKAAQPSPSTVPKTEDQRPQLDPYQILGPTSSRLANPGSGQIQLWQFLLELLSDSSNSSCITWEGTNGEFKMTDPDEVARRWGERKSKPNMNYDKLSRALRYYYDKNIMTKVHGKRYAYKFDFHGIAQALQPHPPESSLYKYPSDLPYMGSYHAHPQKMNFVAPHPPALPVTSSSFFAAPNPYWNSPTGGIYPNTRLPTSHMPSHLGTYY
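His-tagged ERG Ets domain (1 uM in the protein solution; 300mM KCl, 50mM Tris-HCl, 1mM EDTA, 1mM DTT, pH 7.5) received compound, then a probe mix of 5 nM fluorescein-DNA and 100nM Texas-615-DNA. Fluorescence polarization was read for both dyes.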
Apoferritin bind – candidate novel general anesthetic via apoferritin binding; Potency, µM (top dose mostly 77.5 µM), for the others: at the top dose activity change, negative = displacement, most hits filed as inhibitors; hit rate 0.074% among 350,000; apoferritin/1-aminoanthracene competitive binding, fluorescence; note: potency is the fitted concentration of half-maximal effect; % is set by controls: 0 for no effect and ±100 for the full control effect; nearly all actives have a fitted effect of over 20% in size
Target sequence (P02791 2-175 limits assumed): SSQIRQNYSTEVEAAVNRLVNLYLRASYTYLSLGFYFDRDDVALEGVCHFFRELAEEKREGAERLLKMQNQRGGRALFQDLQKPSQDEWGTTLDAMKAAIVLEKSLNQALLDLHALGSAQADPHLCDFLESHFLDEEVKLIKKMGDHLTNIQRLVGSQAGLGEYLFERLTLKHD
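Steps: apoferritin (10 uM) was premixed with half-saturated 1-AMA in PBS, compounds were pin-transferred, plates stood 10 min at room temperature, fluorescence was read at 380/535 nm, and curves were fitted with a Hill equation.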
CCT modulator – modulators of cytosolic chaperonin (CCT/TRiC) activity; purified chaperonin ATPase assay, HTRF ADP detection, 30 min; activity change, % (concentration not given with the values), hits read low; hit rate 0.3% among 360,000; in the data active = activity change below about -30%; note: % is set by controls: 0 for no effect and ±100 for the full control effect
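We incubate TRiC, 40 or 20 nM final, with library compounds at 76 uM and 10 uM ATP for 30 min at 37 °C. ADP formed is detected with Transcreener HTRF reagents after 30 min at room temperature.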
MmCpn inh – inhibitors of Methanococcus maripaludis chaperonin TRiC (MmCpn) | purified Mm-Cpn ATPase, ADP Transcreener TR-FRET | hit rate 0.031% among 330,000 | Potency, µM (top dose mostly 76.9 µM), inactives show at the top dose activity, negative = inhibition, actives largely listed as inhibitors; note: potency is the fitted concentration of half-maximal effect; % is set by controls: 0 for no effect and ±100 for the full control effect; nearly all actives have a fitted effect of over 80% in size
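Quantitative HTS used 25 nM Mm-CPN and 10 uM ATP in magnesium/KCl Tris buffer, pH 7.4, with 1 mM DTT. Hydrolysis ran 30 min at 37°C; ADP was read by HTRF.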
Active calls of the source: *; ? = inconclusive; / = not tested or not shown; [ ] = another dose, or the depositor's remark. Unless noted, calls come from the whole dose curve; as a rule, active = well fitted curve in the direction sought with a large enough effect; inconclusive = small, poorly fitted or top-dose-only effect, or another doubt; inactive = no such curve, though single readings can be large; an effect the other way counts as inactive or inconclusive.

SMILES	ERG-DNA inh	Apoferritin bind	CCT modulator	MmCpn inh
Cc1nnc(SCC(=O)NC23CC4CC(CC(C4)C2)C3)n(N)c1=O	6%	?	-42*	0%
COc1ccccc1NS(=O)(=O)c1cn(C)cn1	15%	0%	-53*	1%
COc1ccccc1C1SCCN1S(C)(=O)=O (configuration not stated)	1%	11µM*	0	1%
CC(=O)NC1C(=O)N(CCN2CCOCC2)c2ccc(C)cc21 (configuration not stated)	15%	-9%	-1	-10%
Cc1cc(SCC(=O)N/N=C/c2ccc(O)c(O)c2O)c(C)cc1Br	-29%	32µM*	1	2%
Cc1ccc(C)c(NC(=S)NNC(=O)c2csc3c2CCC(C)C3)c1 (configuration not stated)	20%	28µM*	1	1%
Cc1cc(OCC(=O)OCC(=O)NCc2cccs2)ccc1Cl	19%	/	-33*	2%
CC(NC(=O)COC(=O)Cc1ccc(Cl)cc1)c1ccccc1 (configuration not stated)	7%	/	-2	1%
S=c1[nH]nc(-c2ccc3ccccc3n2)n1-c1ccccc1	0%	-9%	-69*	-7%
COc1ccc(CCNC(=O)c2cc3cc(Cl)ccc3nc2N)cc1OC	/	/	0	/
Cc1ccc(Sc2ccccc2CN(C)C)c(N)c1	/	-4%	/	/
Cc1ccc2c(c1)CCCN2C(=O)c1cccs1	-2%	0%	-5	0%
CC(=O)NC(c1ccco1)c1cc(Cl)c2ccc(N3CCCCC3)nc2c1O (configuration not stated)	/	/	/	0%
Cc1ccc(NC(=O)CS(=O)CC(=O)N(CC(=O)NC2CCCC2)c2cc(C)ccc2C)cc1 (configuration not stated)	-1%	-8%	-93*	1%
CCn1cc(/C=N\NC(=O)Cc2ccc([N+](=O)[O-])cc2)c(C)n1	17%	-9%	-39*	-5%
O=C(COC(=O)CNC(=O)c1ccc(Cl)cc1Cl)NCC1CCCO1 (configuration not stated)	11%	/	-4	1%
CC[C@H](C)[C@H](NC(=O)CNC(=O)[C@H](CC(C)C)NC(=O)[C@H](CC(C)C)NC(=O)[C@H](CCC(N)=O)NC(=O)[C@H](CCC(N)=O)NC(=O)[C@H](CC(=O)O)NC(=O)[C@H](CCCCN)NC(=O)[C@H](CC(C)C)NC(=O)[C@H](Cc1ccc(O)cc1)NC(=O)[C@H](CCCNC(=N)N)NC(=O)[C@H](CCC(=O)O)NC(=O)[C@@H](NC(=O)[C@H](C)NC(=O)[C@H](CC(C)C)NC(=O)[C@@H](NC(=O)[C@@H](N)CCCNC(=N)N)[C@@H](C)CC)C(C)C)C(=O)N[C@@H](Cc1c[nH]c2ccccc12)C(=O)NCC(=O)N[C@@H](CS)C(=O)N[C@@H](CO)C(=O)O	/	-13%	/	/
Cc1cc(NC(=O)Cn2nnc3sc4c(c3c2=O)CCC(C(C)(C)C)C4)no1 (configuration not stated)	9%	13µM*	-2	-1%
O=C(CNC(=O)c1cccs1)OCC(=O)c1ccc2ccccc2c1	-11%	14µM*	0	-2%
COc1ccc(S(=O)(=O)N2N=C(c3cccc(NS(C)(=O)=O)c3)CC2c2ccco2)cc1 (configuration not stated)	-6%	-6%	-69*	-2%
Cn1ccnc1SCC(=O)NC12CC3CC(CC(C3)C1)C2	/	?	-1	-5%
S=C(Nc1ccc(Cl)cc1Cl)N1CCCCC1	0%	-19%	-66*	2%
COC(=O)c1c(-c2ccc(OC)cc2)sc2cc3c(cc12)OCO3	-4%	/	-2	50µM*
COc1ccc(C(CC(=O)NCc2ccc(Cl)cc2)N2Cc3ccccc3C2=O)cc1OC (configuration not stated)	-5%	122%	/	/
CC(=O)Nc1ccc(OS(=O)(=O)O)cc1	/	8%	/	/
SMILES	ERG-DNA inh	Apoferritin bind	CCT modulator	MmCpn inh
CCCCn1c(N)c(N(CC(C)C)C(=O)c2cccc(S(=O)(=O)N3CCCCCC3)c2)c(=O)[nH]c1=O	15%	-8%	-81*	-9%
CN(Cc1cccc(Cl)c1)C(=O)C1CCC(=O)N(C2CC2)C1 (configuration not stated)	15%	-3%	-76*	-1%
CC(NC(=O)OC(C)(C)C)C(=O)NC(CCC(=O)OCc1ccccc1)C(N)=O (configuration not stated)	-5%	-4%	-60*	1%
CCN(CC)C1CCN(C(=O)c2ccc3nc(Cc4ccc(OC)cc4)oc3c2)C1 (configuration not stated)	1%	-8%	-68*	0%
O=C(c1ccc2ncsc2c1)N1CCCCC1	-1%	-1%	-36*	2%
NC(=O)C1CCN(c2nc(-c3ccc(Cl)cc3)cs2)CC1	/	/	/	-2%
CCn1c(CSc2nnc(-c3ccncc3)n2CCOC)nc2cc(C(=O)O)ccc21	5µM*	-1%	0	-1%
CN(C)CCCN(Cc1ccccc1)C(=S)Nc1ccc(OC(F)F)cc1	-3%	-8%	-54*	-1%
O=c1ccc2ccc(OS(=O)(=O)O)cc2o1	/	597%	/	/
COc1ncc(-c2c(-c3ccccc3OC)sc3ccccc23)cn1	/	/	0	/
CC(C)C[C@H](NC(=O)[C@H]1O[C@@H]1C(=O)O)C(=O)NCCCCN=C(N)N	/	9%	/	/
Cc1ccc(C(=O)Nc2ccc(N3CCCCC3)cc2)cc1	/	/	/	0%
COc1ccc(C)cc1NC(=O)c1sc2ncnc(N3CCN(c4ccccn4)CC3)c2c1C	8%	-6%	-139*	-10%
C=CCN(CC=C)S(=O)(=O)c1ccc(NC(=S)NC(=O)c2ccco2)cc1	5%	18µM*	-2	-7%
COc1cccc(-c2noc(COc3cccc(C)c3C)n2)c1	0%	-8%	/	/
O=C(CSc1nnc(CNC(=O)c2c(F)cccc2Cl)o1)Nc1cccc(F)c1	7%	-4%	/	/
CSCC[C@H](N)C(=O)N[C@@H](CCCN=C(N)N)C(=O)N[C@@H](Cc1ccccc1)C(=O)N[C@@H](Cc1ccccc1)C(=O)N[C@H](C(=O)O)C(C)C	/	-6%	/	/
O=c1c(-c2c(O)cc(O)c3c2O[C@H](c2ccc(O)cc2)CC3)c(-c2ccc(O)cc2)oc2cc(O)cc(O)c12	8%	/	-2	35µM*
CC[C@H](C)[C@H](NC(=O)[C@H](Cc1ccccc1)NC(=O)[C@H](CCC(=O)O)NC(=O)[C@H](CCCCN)NC(=O)[C@H](C)NC(=O)[C@H](C)NC(=O)[C@H](CCC(N)=O)NC(=O)CNC(=O)[C@H](CCC(=O)O)NC(=O)[C@H](CC(C)C)NC(=O)[C@H](Cc1ccc(O)cc1)NC(=O)[C@H](CO)NC(=O)[C@H](CO)NC(=O)[C@@H](NC(=O)[C@H](CC(=O)O)NC(=O)[C@H](CO)NC(=O)[C@@H](NC(=O)[C@H](Cc1ccccc1)NC(=O)[C@@H](NC(=O)CNC(=O)[C@H](CCC(=O)O)NC(=O)[C@H](C)NC(=O)[C@@H](N)Cc1cnc[nH]1)[C@@H](C)O)[C@@H](C)O)C(C)C)C(=O)N[C@@H](C)C(=O)N[C@@H](Cc1c[nH]c2ccccc12)C(=O)N[C@@H](CC(C)C)C(=O)N[C@H](C(=O)N[C@@H](CCCCN)C(N)=O)C(C)C	/	3%	/	/
CCOC(=O)C1(N(CC)CC)Sc2cc(C)ccc2NC1=O (configuration not stated)	3%	-15%	0	2%
c1ccc(-c2[nH]ncc2-c2ccnc3ccccc23)nc1	/	-4%	/	/
c1ccc(COC[C@@H]2CO2)cc1	/	-1%	/	/
O=C(CSCCO)Nc1ccc(C2CCCCC2)cc1	-4%	7.1µM*	1	0%
CN(C)CCCO[C@@H]1[C@H]2OC(C)(C)O[C@H]2O[C@@H]1[C@H](O)CO	-8%	/	-88*	-5%
O=C(Nc1nc2c(s1)CCCC2)c1ccc(S(=O)(=O)N2CCCc3ccccc32)cc1	3%	-5%	-1	-10%
SMILES	ERG-DNA inh	Apoferritin bind	CCT modulator	MmCpn inh
CCOC(=O)c1cnc(NCc2ccc(Cl)cc2)c2ccccc12	0%	70%	/	/
O=C1Nc2cc(C(=O)N3CCN(c4ccccn4)CC3)ccc2S/C1=C\c1ccccc1	5%	13%	-42*	1%
COc1ccc(-c2nnc(SCC(=O)Nc3ccccc3OC)o2)cc1	-6%	0%	-4	0%
COc1ccc(NC(=O)N2CC(C)OC(C)C2)cc1OC (configuration not stated)	1%	-14%	0	-1%
Cc1ccc2cc(C)c(Sc3nnnn3-c3ccccc3)nc2c1	-8%	-8%	-15	0%
Cc1ccc(C)c(NC(=S)NNC(=O)c2csc3c2CCCC3)c1	-6%	?	0	3%
